Experimental findings from ChEMBL document CHEMBL1961873, “Compounds: GSK PKIS; Assays: Nanosyn kinase panel” (2012) are described below.

Test [1] concerns the target Rho-associated protein kinase 1 (Homo sapiens) (UniProt Q13464). As to conditions: at 1 µM.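 Further: reported values are mean percent inhibition of ROCK1.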
Test [2] has as its target Rho-associated protein kinase 2 (Homo sapiens) (UniProt O75116). Conditions: at 0.1 µM.
The target is the same in test [3]. As to conditions: at 1 µM.
The target in test [4] is Ribosomal protein S6 kinase alpha-1 (Homo sapiens) (UniProt Q15418). As to conditions: at 0.1 µM.
Ribosomal protein S6 kinase alpha-1 (Homo sapiens), sequence (Q15418 whole entry): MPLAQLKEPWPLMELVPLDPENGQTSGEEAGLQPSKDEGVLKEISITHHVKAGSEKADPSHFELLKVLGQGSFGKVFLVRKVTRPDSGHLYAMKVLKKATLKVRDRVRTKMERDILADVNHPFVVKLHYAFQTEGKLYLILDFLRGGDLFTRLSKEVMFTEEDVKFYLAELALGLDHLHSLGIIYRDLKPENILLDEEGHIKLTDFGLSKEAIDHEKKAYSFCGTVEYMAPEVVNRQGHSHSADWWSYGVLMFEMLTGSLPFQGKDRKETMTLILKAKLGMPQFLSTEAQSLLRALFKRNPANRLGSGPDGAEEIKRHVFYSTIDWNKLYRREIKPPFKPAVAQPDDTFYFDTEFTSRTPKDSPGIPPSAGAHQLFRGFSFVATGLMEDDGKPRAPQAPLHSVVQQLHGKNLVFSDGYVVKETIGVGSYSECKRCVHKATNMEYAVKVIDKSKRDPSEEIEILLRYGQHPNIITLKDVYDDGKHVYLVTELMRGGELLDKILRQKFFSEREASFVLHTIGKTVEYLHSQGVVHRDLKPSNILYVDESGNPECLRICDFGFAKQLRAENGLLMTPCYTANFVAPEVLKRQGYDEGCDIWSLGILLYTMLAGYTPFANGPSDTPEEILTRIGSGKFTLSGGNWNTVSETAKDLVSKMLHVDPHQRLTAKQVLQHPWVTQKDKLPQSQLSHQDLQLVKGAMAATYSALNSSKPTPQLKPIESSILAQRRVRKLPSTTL
For test [5] the target is unchanged. As to conditions: at 1 µM.
Test [6] deals with Ribosomal protein S6 kinase alpha-3 (Homo sapiens) (UniProt P51812). Conditions: at 0.1 µM.
The target is the same in test [7]. Conditions: at 1 µM.
Test [8] concerns the target Ribosomal protein S6 kinase alpha-2 (Homo sapiens) (UniProt Q15349). Conditions: at 0.1 µM.
Test [9] shares this target. Conditions: at 1 µM.
For test [10], the target named is Ribosomal protein S6 kinase alpha-6 (Homo sapiens) (UniProt Q9UK32). Conditions: at 0.1 µM.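 Further: reported value is the mean inhibition of RSK4, from the GSK PKIS kinase inhibitor screen.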
Ribosomal protein S6 kinase alpha-6 (Homo sapiens), sequence (Q9UK32 whole entry): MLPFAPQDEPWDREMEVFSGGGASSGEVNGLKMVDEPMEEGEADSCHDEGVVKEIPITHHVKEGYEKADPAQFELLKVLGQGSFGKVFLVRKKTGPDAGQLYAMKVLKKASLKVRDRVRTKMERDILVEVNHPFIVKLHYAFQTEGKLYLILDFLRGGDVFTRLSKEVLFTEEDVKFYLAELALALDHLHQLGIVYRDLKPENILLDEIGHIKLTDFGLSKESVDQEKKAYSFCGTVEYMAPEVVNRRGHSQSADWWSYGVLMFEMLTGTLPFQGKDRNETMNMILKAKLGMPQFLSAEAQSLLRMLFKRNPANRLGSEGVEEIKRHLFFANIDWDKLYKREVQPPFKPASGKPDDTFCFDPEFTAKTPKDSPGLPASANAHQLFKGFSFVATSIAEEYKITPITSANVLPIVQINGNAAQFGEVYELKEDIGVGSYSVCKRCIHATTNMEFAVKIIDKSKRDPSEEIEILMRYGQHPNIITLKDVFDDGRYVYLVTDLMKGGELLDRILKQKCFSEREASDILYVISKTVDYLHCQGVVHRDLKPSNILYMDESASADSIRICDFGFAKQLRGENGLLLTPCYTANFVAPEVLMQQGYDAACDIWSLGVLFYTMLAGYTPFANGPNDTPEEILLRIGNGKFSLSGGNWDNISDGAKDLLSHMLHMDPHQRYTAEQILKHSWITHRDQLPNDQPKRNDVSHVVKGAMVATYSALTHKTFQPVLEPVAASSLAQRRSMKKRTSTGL

Rho-associated protein kinase 1 (Homo sapiens), sequence (Q13464 2-1354 limits assumed): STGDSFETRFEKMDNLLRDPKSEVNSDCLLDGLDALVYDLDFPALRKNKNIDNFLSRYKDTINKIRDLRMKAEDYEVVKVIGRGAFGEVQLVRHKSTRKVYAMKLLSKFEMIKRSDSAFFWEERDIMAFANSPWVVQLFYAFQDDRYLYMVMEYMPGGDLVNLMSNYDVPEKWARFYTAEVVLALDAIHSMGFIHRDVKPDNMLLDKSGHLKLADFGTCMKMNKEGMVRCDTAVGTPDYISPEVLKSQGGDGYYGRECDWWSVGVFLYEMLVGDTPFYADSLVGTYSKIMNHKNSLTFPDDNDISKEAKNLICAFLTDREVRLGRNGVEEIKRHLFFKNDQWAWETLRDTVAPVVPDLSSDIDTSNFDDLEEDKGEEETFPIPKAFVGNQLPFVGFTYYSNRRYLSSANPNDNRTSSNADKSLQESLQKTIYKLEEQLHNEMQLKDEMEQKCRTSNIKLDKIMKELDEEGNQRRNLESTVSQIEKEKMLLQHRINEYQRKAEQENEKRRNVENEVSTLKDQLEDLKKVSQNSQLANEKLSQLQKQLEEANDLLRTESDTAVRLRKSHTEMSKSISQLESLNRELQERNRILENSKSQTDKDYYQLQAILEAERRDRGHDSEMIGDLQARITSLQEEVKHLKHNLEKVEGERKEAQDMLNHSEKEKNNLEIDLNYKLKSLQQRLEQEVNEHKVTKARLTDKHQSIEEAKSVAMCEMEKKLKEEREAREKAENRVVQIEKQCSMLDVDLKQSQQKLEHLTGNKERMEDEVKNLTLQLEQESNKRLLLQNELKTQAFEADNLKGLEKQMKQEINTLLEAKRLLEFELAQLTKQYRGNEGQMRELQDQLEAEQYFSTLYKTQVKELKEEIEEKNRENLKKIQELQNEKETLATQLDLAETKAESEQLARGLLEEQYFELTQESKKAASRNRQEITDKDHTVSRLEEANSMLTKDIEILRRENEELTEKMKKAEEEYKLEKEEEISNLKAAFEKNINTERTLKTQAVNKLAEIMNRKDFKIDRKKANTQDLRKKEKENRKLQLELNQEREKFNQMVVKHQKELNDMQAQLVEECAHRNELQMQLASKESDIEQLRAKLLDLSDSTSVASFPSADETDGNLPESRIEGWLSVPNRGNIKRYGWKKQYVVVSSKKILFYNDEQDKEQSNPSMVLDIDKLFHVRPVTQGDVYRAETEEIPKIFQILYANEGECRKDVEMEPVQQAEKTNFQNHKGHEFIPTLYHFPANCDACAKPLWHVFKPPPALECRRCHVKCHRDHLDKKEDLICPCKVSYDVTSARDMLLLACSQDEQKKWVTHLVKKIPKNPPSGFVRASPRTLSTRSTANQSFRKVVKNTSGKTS
Ribosomal protein S6 kinase alpha-2 (Homo sapiens), sequence (Q15349 whole entry): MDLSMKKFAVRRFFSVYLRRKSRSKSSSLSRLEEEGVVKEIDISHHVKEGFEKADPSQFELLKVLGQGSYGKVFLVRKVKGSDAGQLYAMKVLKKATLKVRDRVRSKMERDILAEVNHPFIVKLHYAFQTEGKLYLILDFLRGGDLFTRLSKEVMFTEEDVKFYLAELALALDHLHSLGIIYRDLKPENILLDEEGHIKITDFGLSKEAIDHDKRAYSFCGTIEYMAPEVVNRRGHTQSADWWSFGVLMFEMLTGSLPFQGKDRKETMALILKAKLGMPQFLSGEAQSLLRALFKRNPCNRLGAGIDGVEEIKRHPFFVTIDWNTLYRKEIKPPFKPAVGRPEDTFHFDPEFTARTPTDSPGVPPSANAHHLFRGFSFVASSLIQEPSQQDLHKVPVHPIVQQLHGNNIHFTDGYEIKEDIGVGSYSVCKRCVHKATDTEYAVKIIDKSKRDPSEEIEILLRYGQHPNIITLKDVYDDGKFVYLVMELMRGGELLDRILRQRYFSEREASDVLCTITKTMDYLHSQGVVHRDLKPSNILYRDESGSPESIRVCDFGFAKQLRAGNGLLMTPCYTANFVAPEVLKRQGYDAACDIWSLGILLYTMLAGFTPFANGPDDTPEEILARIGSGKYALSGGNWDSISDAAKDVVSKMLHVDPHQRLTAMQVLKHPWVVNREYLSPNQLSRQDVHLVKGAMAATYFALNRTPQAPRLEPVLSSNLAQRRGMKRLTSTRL
Rho-associated protein kinase 2 (Homo sapiens), sequence (O75116 whole entry, looked up): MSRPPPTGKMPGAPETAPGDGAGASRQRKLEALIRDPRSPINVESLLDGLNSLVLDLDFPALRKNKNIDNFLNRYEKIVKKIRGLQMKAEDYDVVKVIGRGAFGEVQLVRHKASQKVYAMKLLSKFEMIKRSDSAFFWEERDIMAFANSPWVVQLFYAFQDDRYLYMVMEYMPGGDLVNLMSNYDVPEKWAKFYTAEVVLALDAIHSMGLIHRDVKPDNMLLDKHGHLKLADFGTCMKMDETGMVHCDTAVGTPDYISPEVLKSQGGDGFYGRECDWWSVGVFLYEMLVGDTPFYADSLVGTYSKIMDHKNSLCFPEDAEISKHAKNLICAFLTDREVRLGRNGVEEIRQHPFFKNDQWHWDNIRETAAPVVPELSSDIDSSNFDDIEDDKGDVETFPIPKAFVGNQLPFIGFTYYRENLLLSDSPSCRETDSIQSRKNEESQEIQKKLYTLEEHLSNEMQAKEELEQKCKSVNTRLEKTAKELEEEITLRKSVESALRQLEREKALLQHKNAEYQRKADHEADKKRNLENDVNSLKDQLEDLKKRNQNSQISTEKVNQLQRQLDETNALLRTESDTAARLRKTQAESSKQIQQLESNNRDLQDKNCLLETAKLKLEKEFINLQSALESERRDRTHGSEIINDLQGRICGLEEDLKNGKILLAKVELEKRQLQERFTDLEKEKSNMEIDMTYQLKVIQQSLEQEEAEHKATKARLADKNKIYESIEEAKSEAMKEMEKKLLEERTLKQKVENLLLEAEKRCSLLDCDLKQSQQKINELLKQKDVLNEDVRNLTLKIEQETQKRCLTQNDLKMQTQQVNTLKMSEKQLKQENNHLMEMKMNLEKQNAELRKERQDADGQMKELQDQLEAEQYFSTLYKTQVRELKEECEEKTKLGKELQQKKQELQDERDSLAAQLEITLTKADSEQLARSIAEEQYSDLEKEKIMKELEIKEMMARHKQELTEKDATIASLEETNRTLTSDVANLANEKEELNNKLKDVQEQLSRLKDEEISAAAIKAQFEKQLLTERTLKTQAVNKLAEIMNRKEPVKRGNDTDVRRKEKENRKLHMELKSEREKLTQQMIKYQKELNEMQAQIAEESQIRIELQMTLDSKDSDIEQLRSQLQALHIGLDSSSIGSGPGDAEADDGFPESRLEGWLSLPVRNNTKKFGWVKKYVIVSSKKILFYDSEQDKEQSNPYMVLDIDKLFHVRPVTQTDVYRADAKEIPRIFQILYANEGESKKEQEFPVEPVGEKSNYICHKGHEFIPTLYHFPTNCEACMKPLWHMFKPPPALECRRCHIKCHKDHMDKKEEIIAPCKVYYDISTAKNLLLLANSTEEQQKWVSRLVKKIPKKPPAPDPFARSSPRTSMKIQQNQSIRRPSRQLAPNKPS

Broadly, the inhibition is the change of the read-out against control, counted positive when it falls. In the case of `COc1ccc(-c2nn3ncccc3c2-c2ccnc(Nc3ccc4c(c3)OCCO4)n2)cc1`, the inhibition was 0.84% in test [1]; -0.09% in [2]; 1.51% in test [3]; -0.25% in test [4]; -1.03% in [5]; 0.04% in [6]. In addition, the inhibition came to 0.87% in test [7], 1.27% in test [8], 0.17% in [9] and 0.7% in test [10].
Take `Cc1ccc(O)cc1Nc1ccnc2cc(-c3ccccn3)ccc12`: the inhibition worked out at 3.92% in [1]; 2.07% in test [2]; 0.33% in test [3]; 1.44% in test [4]; 0.51% in test [5]; 0.48% in test [6]. The inhibition in test [7] is -0.99%; in test [8], 1.68%; in test [9], 2.66%; in test [10], 0.21%.
For the compound `COc1cc(/C=N/Nc2ncnc3[nH]ncc23)ccc1O`, the inhibition in test [1] amounted to 5.67%; in test [2] it was 4.64%; in [3], 13.9%; in test [4], 1.89%; in test [5] it was 11.3%; in test [6] it was 2.74%. Further, the inhibition in test [7] is 11.7%; in test [8], 1.62%; in test [9], 9.77%; in test [10], 2.97%.
As to `Fc1cccc(COc2ccc(Nc3ncnc4sc(-c5ccco5)cc34)cc2Cl)c1`, the inhibition in test [1] was determined as 2.72%; in test [2] it was 3.35%; in test [3], 4.12%; in [4], 2.09%; in test [5], 2.91%; in test [6] it was 1.55%. Besides, the inhibition in test [7] amounted to 3.12%; in test [8], 2.51%; in test [9], 2.48%; in test [10], 1.33%.
As to `CCN1CCC(CC(=O)Nc2n[nH]c3nnc(-c4cccc(F)c4F)cc23)CC1`, the inhibition came to 0.43% in test [1]; 1.58% in test [2]; 0.93% in [3]; 1.35% in [4]; 2.11% in [5]; 3.2% in test [6]. Further, the inhibition is 3.53% in test [7], 1.12% in test [8], 1.83% in test [9] and 1.84% in test [10].
Consider `CC1=C(C(=O)Nc2cc(Cl)c3[nH]ncc3c2)C(c2ccc(C(F)(F)F)cc2)CC(=O)N1` (stereo not given), for which the inhibition in test [1] is 84%; in [2], 72.3%; in test [3] it was 85.8%; in test [4] it was 27.8%; in test [5], 68.7%; in [6] it was 22.3%. Besides, the inhibition amounted to 65.5% in test [7], 13.1% in test [8], 53.4% in test [9] and 7.7% in [10].
For `CNC(=O)c1cc(-c2ccc(F)cc2)cc(-c2ccc(S(=O)(=O)N3CCCC3)cc2)c1N`, the inhibition was 1.95% in test [1]; 1.69% in test [2]; 2.18% in test [3]; 0.9% in test [4]; 1.77% in [5]; 1.31% in test [6]. The inhibition is 1.69% in test [7], 2.73% in [8], 2.91% in test [9] and 0.1% in test [10].
Regarding `CS(=O)(=O)CCNCc1coc(-c2ccc3ncnc(Nc4ccc(OCc5ccccc5)cc4)c3c2)c1`, the inhibition in [1] was determined as 1.33%; in [2], 1.66%; in [3], 1.35%; in test [4], 2.08%; in [5], 2.82%; in test [6], 2.71%. The inhibition in [7] came to 3.03%; in test [8], 3.38%; in test [9], 3.14%; in test [10], 2.43%.
For `COc1cc(Nc2nccc(Nc3ccc4c(C)n[nH]c4c3)n2)cc(OC)c1OC`, the inhibition in [1] is 7.47%; in test [2], 1.83%; in test [3] it was 12.1%; in [4] it was -0.21%; in [5], -0.01%; in test [6], 1.04%. In addition, the inhibition in test [7] is 0.03%; in test [8] it was 0.87%; in test [9], 0.74%; in test [10], 1.26%.
Consider `COc1ccc(-c2cc(-c3c[nH]nc3-c3ccccn3)ccn2)cc1`, for which the inhibition was 4.3% in test [1]; 4.88% in [2]; 7.92% in [3]; 2.73% in test [4]; 6.34% in test [5]; 1.84% in [6]. The inhibition in test [7] came out at 4.06%; in [8], 2.82%; in test [9], 4.07%; in test [10], 1.53%.
As for `CN(C)CCOc1ccc(-c2nc(-c3ccncc3)c(-c3ccc4c(c3)CC/C4=N\O)[nH]2)cc1`, the inhibition in test [1] was determined as 1.11%; in test [2] it was 3.19%; in test [3] it was 4.22%; in test [4], 2.14%; in test [5], 5.08%; in [6] it was 1.07%. For the same compound, the inhibition turned out to be 2% in [7], 1.9% in test [8], 2.18% in [9] and 0.86% in test [10].
As to `N#Cc1c(NC(=O)CN2CCOCC2)sc2c1CCCC2`, the inhibition is 0.87% in test [1]; 5.37% in test [2]; 3.55% in test [3]; 2.13% in test [4]; 3.62% in [5]; 1.56% in test [6]. Further, the inhibition in test [7] stood at 0.9%; in test [8], 1.89%; in test [9], 1.68%; in [10], 1.4%.
`COc1cccc(-c2c[nH]c3c(N/N=C/c4ccncc4)ncnc23)c1`: the inhibition in test [1] turned out to be 7.68%; in test [2], 3.52%; in test [3] it was 11.7%; in [4] it was 2.76%; in [5], 7.19%; in test [6], 1.21%. Besides, the inhibition in test [7] was determined as 7.47%; in [8], 2.28%; in test [9], 11.7%; in [10], 1.63%.
For the compound `COc1cc2ncn(-c3cc(OCc4ccccc4C(F)(F)F)c(C(=O)N(C)C)s3)c2cc1OC`, the inhibition in test [1] is 0.34%; in test [2] it was -0.35%; in test [3] it was 1.56%; in test [4], -0.72%; in test [5], 0.84%; in [6], -0.53%. Moreover, the inhibition in test [7] was 0.59%; in test [8], -0.15%; in test [9], 1.29%; in [10], -0.29%.
Turning to `COc1ccc2[nH]c3c4[nH]c5ccc(OC)cc5c4c4c(c3c2c1)C(=O)NC4=O`, the inhibition turned out to be 7.02% in test [1]; 6.62% in [2]; 16.6% in [3]; 53.9% in test [4]; 82% in test [5]; 44.9% in [6]. Also, the inhibition was 80.1% in test [7], 73.5% in test [8], 92.4% in test [9] and 58.2% in [10].
In the case of `COc1ccc(-c2oc3ncnc(N)c3c2-c2ccc(NC(=O)Nc3cc(C(F)(F)F)ccc3F)cc2)cc1`, the inhibition came to 11.5% in test [1]; 6.51% in [2]; 41.8% in [3]; 10.5% in test [4]; 61.3% in [5]; 4.28% in test [6]. The inhibition in test [7] came to 34.4%; in test [8], 1.67%; in test [9], 34.1%; in test [10], 0.74%.
